Compound activity from PubChem BioAssay.
HTT promoter inh – HTT promoter inhibition. HEK293 HTT promoter firefly luciferase reporter, 24 h. Potency, µM (top dose mostly 57.5 µM), for inactives: at the top dose activity change, negative = inhibition, hits mostly inhibitors. hit rate 0.93% among 48,000. AID 1508623; note: potency is the fitted concentration of half-maximal effect; nearly all actives have a fitted effect of over 50% in size
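HEK293 cells carrying firefly luciferase reporters were seeded at 2,500 per well in Opti-MEM and cultured for 24 h. They were then treated with compounds at up to 57.5 uM final for 24 h at 37 degrees C before Dual-Glo luminescence readout.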
p53null 39C kill – p53 null cell cytotoxicity, nonpermissive temperature; H1299 p53-null (neo) cells, 39C, ATPlite viability, 24 h; Potency, µM (highest dose often 46.1 µM), for inactives: top-dose activity, negative = cell killing, usual class: cytotoxic; hit rate 0.97% among 55,000; AID 904;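 note: potency is the fitted concentration of half-maximal effect; 0% = DMSO only and -100% = full killing by 100 µM tamoxifen; nearly all actives have a fitted effect of over 50% in size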
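Following overnight plating at 37C (600 cells/well), H1299-neo or H1299-p53A138V cells are dosed up to 46 uM. Incubation lasts 24 hr at 39C before ATP detection.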
DRV1 agonist – GPR32 (DRV1) agonism, beta-arrestin recruitment; CHO-K1 GPR32 beta-arrestin PathHunter luminescence, 90 min; zero percent set by DMSO-only wells; activation, % at 76.9 µM; O75388; hit rate 2.5% among 48,000;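 active = activation of at least 60% and not above a set upper limit, about 1 call in 100 departs from these limits; inconclusive = activation of 40% to 60%, or above that upper limit; inactive = activation under 40%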; note: 0% is about no effect
Target sequence (O75388 whole entry, looked up): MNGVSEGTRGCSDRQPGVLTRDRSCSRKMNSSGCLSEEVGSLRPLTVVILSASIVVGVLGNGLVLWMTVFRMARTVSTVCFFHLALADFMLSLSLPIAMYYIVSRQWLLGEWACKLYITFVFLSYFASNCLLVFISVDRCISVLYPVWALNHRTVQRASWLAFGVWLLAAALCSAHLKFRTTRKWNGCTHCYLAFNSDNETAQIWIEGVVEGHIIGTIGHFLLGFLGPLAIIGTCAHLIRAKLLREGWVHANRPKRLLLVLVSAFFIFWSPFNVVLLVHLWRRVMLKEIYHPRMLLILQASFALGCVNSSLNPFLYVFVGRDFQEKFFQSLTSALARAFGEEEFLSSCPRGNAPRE
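GPR32 activation in stably transfected CHO-K1 cells, detected as beta-arrestin recruitment by enzyme-fragment complementation. Compound exposure: 90 min, 37 °C.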
HTT-AS promoter – HTT-AS promoter activation. HEK293 HTT-AS promoter firefly luciferase reporter, 24 h; response scale: percent change from vehicle, -100% = no light. AID 1508624. hit rate 0.24% among 48,000. Potency, µM (titrated, usually from 57.5 µM), for inactives: at the top dose activity change, positive = activation, actives largely listed as activators; note: potency is the fitted concentration of half-maximal effect; nearly all actives have a fitted effect of over 55% in size
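Luminescence was read after Dual-Glo reagent and a 10 min room-temperature incubation. Values were normalized to vehicle (0% activity) and zero RLU (-100% activity). Reporter HEK293 cells had been exposed to compounds (up to 57.5 uM final) for 24 h.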
p53null 32C kill – p53 null cell cytotoxicity, permissive temperature; H1299-neo p53 null cells, ATP luminescence, 24 h, 32C; Potency, µM (highest dose often 46.1 µM), without a hit: top-dose activity change, negative = cytotoxicity, hits mostly cytotoxic; hit rate 0.62% among 55,000; AID 903;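 note: potency is the fitted concentration of half-maximal effect; 0% = DMSO only and -100% = full killing by 100 µM tamoxifen; nearly all actives have a fitted effect of over 55% in size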
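H1299-neo, 600 cells/well; overnight 37C; cpd up to 46 uM, 24 h at 32C; ATPlite luminescence after 20 min RT; normalized to DMSO (0%) and tamoxifen 100 uM (100% kill); Hill-fit AC50.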
The depositor's hits bear a star; ? = inconclusive; / = no result given; [ ] = another dose, or the depositor's remark. The list is not random: actives were taken first. Their share in the collection is about 3.9%. Unless noted, calls come from the whole dose curve; as a rule, active = well fitted curve in the direction sought with a large enough effect; inconclusive = small, poorly fitted or top-dose-only effect, or another doubt; inactive = no such curve, though single readings can be large; an effect the other way counts as inactive or inconclusive.

SMILES	HTT promoter inh	p53null 39C kill	DRV1 agonist	HTT-AS promoter	p53null 32C kill
CCC(C)NC(=O)c1ccc2c(c1)sc1nc(-c3ccc(OC)cc3)cn12 (configuration not stated)	5%	-11%	81*	15%	2%
Cc1ccc(CNC(=O)c2ccc3nc(SCc4ccc(F)cc4)[nH]c3c2)cc1	22µM*	-16%	14	-87%	-8%
COc1cccc(NC(=O)c2oc3ccccc3c2NC(=O)c2ccc(OC(C)C)cc2)c1	15%	13µM*	-26	27%	16µM*
CCCN(C(=O)c1cc2c(s1)-c1ccccc1SC2)c1ccccc1F	?	20µM*	-2	-28%	9%
CC1CCN(C(=O)c2cc(-c3ccc(Cl)c(Cl)c3)on2)CC1	/	1%	/	/	4%
CC(C)OC(=O)C(C(=O)OC(C)C)=C1SC=CS1	8%	/	73*	-6%	/
COc1ccc(C(=O)Nc2nc3c(s2)CCCC3)cc1Cl	2%	?	-21	?	-14%
CCN(c1ccccc1)S(=O)(=O)c1nnc(NC(=O)c2cccs2)s1	-24%	1µM*	49	-32%	1.3µM*
Cc1cc(N2CCN(C)CC2)nc2ccc(NC(=O)Nc3ccc(F)cc3)cc12	25%	-38%	30	9%	-5%
O=C(Nc1ccc2nc(-c3ccco3)[nH]c2c1)c1cccs1	/	10µM*	/	/	7.1µM*
OCc1ccccc1O[C@@H]1O[C@H](CO)[C@H](O)[C@H](O)[C@H]1O	-9%	/	/	-6%	/
COc1ccc(NC(=O)C2CCN(S(=O)(=O)c3ccc4c(c3)CCCC(=O)N4)CC2)c(OC)c1	-28%	-9%	-6	-23%	-1%
O=C(Nc1cccc(O)c1)c1noc2c1CCc1ccccc1-2	/	4µM*	?	/	5µM*
O=C(c1cc(Cc2n[nH]c(=O)c3ccccc23)ccc1F)N1CCN(C(=O)C2CC2)CC1	-20%	/	/	-33%	/
O=S(=O)(NCc1ccc(F)cc1)c1ccc2[nH]c3c(c2c1)CCCC3	-13%	?	118*	-28%	29%
COc1ccc(NC(=O)c2noc3c2CCCC3)cc1Cl	65%	-23%	85*	?	-7%
CNC(=O)c1cc2ccccc2o1	/	21%	/	/	-8%
Cc1cccc(C(=O)Nc2ccc3oc(-c4ccncc4)nc3c2)c1	?	-10%	72*	-19%	-14%
COc1ccc(-c2noc(CSc3nc4ccccc4[nH]3)n2)cc1	?	6%	96*	-44%	13%
Cc1cc([C@@H](C)Nc2ccccc2C(=O)O)c2nc(N3CCOCC3)cc(=O)n2c1	?	/	/	-32%[116 µM]	/
COC(=O)COc1ccc2oc(-c3ccc(OC)cc3)cc(=O)c2c1	76%	-5%	-2	?	1%
CCCCS(=O)(=O)c1oc(-c2ccc(F)cc2)nc1S(=O)(=O)c1ccccc1	?	?	-16	-94%	18µM*
C[C@H]1[C@@H](OC(=O)CCC(=O)O)O[C@@H]2O[C@@]3(C)CC[C@@H]4[C@H](C)CC[C@@H]1[C@@]24OO3	?	/	/	-31%	/
CNCC[C@H](Oc1cccc2ccccc12)c1cccs1	?	/	99*	-45%	/
Cc1cc(OCC(O)CN2CCN(c3cccc(Cl)c3)CC2)ccc1Cl (configuration not stated)	-10%	?	70*	1%	13%
SMILES	HTT promoter inh	p53null 39C kill	DRV1 agonist	HTT-AS promoter	p53null 32C kill
OCCN1C[C@H](O)[C@@H](O)[C@H](O)[C@@H]1CO	5%	/	/	-5%	/
COc1ccc(CNC(=O)C(=O)NCC(c2cccnc2)N2CCN(c3ccccc3F)CC2)cc1 (configuration not stated)	13µM*	17%	17	-48%	1%
COc1ccc(NC(=O)Nc2nc3c(s2)CCCC3)cc1	/	-26%	/	/	-15%
COc1cc(Nc2ncc3c(n2)-c2ccc(Cl)cc2C(c2c(F)cccc2OC)=NC3)ccc1C(=O)O	?	/	/	-44%	/
Nc1ccccc1NC(=O)c1ccc(CNc2nccc(-c3cccnc3)n2)cc1	45%	/	/	-13%	/
CCOC(=O)c1nc(NCc2ccc(Cl)cc2)c2c(C)noc2n1	0%	?	65*	-19%	6%
CC(C)C(=O)Nc1nnc(CCc2nnc(NC(=O)C(C)C)s2)s1	/	15%	/	/	12%
CC1CCN(S(=O)(=O)c2nnc(NC(=O)c3cccc(F)c3)s2)CC1	-29%	-7%	43	-29%	4%
CC(NC(=O)CSc1nc(-c2cccc(Cl)c2)nc2cc(=O)[nH]n12)c1nc2ccccc2n1C (configuration not stated)	/	16%	69*	/	-2%
CCCn1c(C(O)c2ccc(OC)cc2)nc2ccccc21 (configuration not stated)	/	-3%	/	/	1%
COc1ccc(Nc2cc(C(=O)NCCCN(C)Cc3ccccc3)c3ccccc3n2)c(OC)c1	?	15%	65*	-12%	-17%
CCNC(=O)Nc1ccc(Oc2ncnc(N)c2C=NOC)cc1Cl	-5%	/	/	-2%	/
CCC1CCc2nc3sc(C(=O)Nc4ccc(F)c(F)c4)c(N)c3cc2C1 (configuration not stated)	13%	26%	5	14%	3%
Nc1cccc(-c2cc3c(Oc4cccc(O)c4)ncnc3[nH]2)c1	?	/	/	-21%	/
Cc1cccc(NS(=O)(=O)c2ccc3[nH]c4c(c3c2)CCCCCC4)c1	?	-9%	6	-41%	65%
O=C(O)Cc1ccc2c(c1)C(=O)c1ccccc1CO2	19%	/	-5	25%	/
Nc1ncnc2c1c(-c1cccc(OCc3ccccc3)c1)cn2C1CC(CN2CCCC2)C1 (configuration not stated)	-27%	/	/	-12%	/
Nc1ccn([C@@H]2O[C@H](CO)[C@@H](O)C2(F)F)c(=O)n1	-22%	/	-12	-22%	/
COc1ccc(-c2noc(CSc3nc(N)cc(=O)[nH]3)n2)cc1	22µM*	7%	98*	-91%	-14%
COc1ccc(C(=O)Nc2ccc(-c3nc4ccccc4s3)cc2C)cc1Cl	57%	-13%	-5	1µM*	-4%
COc1ccc(OC)c(NC(=O)Cn2c(=O)n(Cc3ccco3)c(=O)c3cc(OC)c(OC)cc32)c1	-9%	-20%	20	-16%	0%
O=C(CN1C(=O)CCSc2ccccc21)Nc1ccc(C(F)(F)F)cc1	?	-13%	63*	-42%	31%
CC(C)Oc1cccc(NC(=O)C2CCN(S(=O)(=O)Cc3ccccc3)CC2)c1	/	-3%	-3	/	2%
COc1cc([C@@H]2c3cc4c(cc3[C@@H](O[C@@H]3O[C@@H]5CO[C@@H](C)O[C@@H]5[C@H](O)[C@@H]3O)[C@H]3COC(=O)[C@H]23)OCO4)cc(OC)c1O	-29%	/	/	-38%	/
CC1Cc2ccccc2N1S(=O)(=O)c1nnc(NC(=O)c2cccc(F)c2)s1 (configuration not stated)	25µM*	-24%	41	-93%	-2%
